Rows were chosen to be rich in hits. Some 1.8% of all compounds tested hit in one or more screens of this group.
Granule exo inh: lytic granule exocytosis inhibition; TALL-104 LAMP-1 surface exposure, flow cytometry; cells stimulated with thapsigargin and PMA; inhibition, % at 10 µM; hit rate 0.66% among 360,000; AID 651702;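 active = inhibition above about 55%, limit read from the data; inconclusive = no clear call, values can overlap the other calls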
ABCB6 inh MLPCN: inhibitors of human ABC transporter ABCB6. fluorescence ratio to DMSO, % at 10 µM. Q9NP58. AID 602162. K562-ABCB6 porphyrin accumulation, flow cytometry, 1 h; active compounds read low. hit rate 0.19% among 360,000;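 active = fluorescence ratio to DMSO below 75%, the collection mean minus 3 SD; inconclusive = too few cells collected in the well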;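 also: signal is porphyrin accumulated inside mitochondria; 100% equals median channel fluorescence of DMSO control wells; lower ratio means ABCB6 inhibition with less porphyrin fluorescence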
Target sequence (Q9NP58 whole entry, looked up): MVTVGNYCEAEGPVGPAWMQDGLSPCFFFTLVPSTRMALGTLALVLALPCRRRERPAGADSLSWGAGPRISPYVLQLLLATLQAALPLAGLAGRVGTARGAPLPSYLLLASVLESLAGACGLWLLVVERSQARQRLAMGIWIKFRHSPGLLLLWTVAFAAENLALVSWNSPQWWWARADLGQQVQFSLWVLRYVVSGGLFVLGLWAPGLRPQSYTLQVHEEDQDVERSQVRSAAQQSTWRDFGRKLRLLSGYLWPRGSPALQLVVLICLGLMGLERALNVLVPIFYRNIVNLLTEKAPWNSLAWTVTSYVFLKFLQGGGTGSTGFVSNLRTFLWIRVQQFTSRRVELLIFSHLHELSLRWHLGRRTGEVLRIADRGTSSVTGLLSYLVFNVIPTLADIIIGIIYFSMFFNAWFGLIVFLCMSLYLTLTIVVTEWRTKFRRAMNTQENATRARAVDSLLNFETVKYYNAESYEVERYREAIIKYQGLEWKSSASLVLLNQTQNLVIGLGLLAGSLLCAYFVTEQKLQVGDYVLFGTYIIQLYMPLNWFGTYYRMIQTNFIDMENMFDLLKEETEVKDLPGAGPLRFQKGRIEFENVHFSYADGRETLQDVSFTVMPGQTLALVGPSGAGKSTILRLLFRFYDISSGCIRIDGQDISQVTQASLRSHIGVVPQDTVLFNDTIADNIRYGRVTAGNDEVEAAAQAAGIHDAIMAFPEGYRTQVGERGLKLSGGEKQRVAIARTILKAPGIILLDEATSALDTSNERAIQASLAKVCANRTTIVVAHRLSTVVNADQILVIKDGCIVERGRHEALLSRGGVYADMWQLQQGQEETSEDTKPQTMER
Myeloid diff MLP: myeloid differentiation induction. ER-HoxA9 myeloid progenitors, lysozyme-GFP differentiation, flow cytometry. calls only at 10 µM. hit rate 1% among 360,000. AID 624256;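 active = normalized GFP-positive differentiation at or above the plate's own cutoff, the solvent-only control mean plus 3 SD; inconclusive = no clear call, values can overlap the other calls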;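 also: cells exposed to compound for four days before flow analysis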
The depositor's hits bear a star; i = inactive; ? = inconclusive; . = not tested or not shown; + = active, no number.

SMILES	Granule exo inh	ABCB6 inh MLPCN	Myeloid diff MLP
CCN(CC)C(=O)Cn1cc(/C=C2\C(=O)NC(=O)N(c3ccccc3F)C2=O)c2ccccc21	28	95	+
S=P1(Oc2ccccc2)Nc2ccccc2N1	7	100	i
O=C1C(=O)c2ccccc2-c2ccccc21	85*	105	?
CN1C(=O)C(=Cc2ccc(Sc3ccccc3)o2)C(=O)N(C)C1=O	49	94	i
O=C(COc1ccc(Br)cc1)N1CCN(C2CCCC2)CC1	-1	110	i
COC(=O)C1=C(c2ccc(C(C)=O)cc2)C[C@@H]2CC[C@H]1N2C(=O)NCc1ccc(F)cc1	-19	95	i
COC(=O)C(O)(c1ccc(N=Cc2ccccc2O)c(C)c1)C(F)(F)F (stereo unspecified)	2	115	i
COC(=O)C1CN(C#N)N(c2ccc(Cl)cc2)C12c1ccccc1-c1ccccc12 (stereo unspecified)	69*	90	?
CC1([N+](=O)[O-])COP(=O)(Nc2ccc(Cl)cc2)OC1 (stereo unspecified)	-2	94	i
O=C1NC(=O)C(=Cc2ccco2)C(=O)N1	23	105	i
COC(=O)C1=C(c2ccc3ccccc3c2)C[C@@H]2CC[C@H]1N2C(=O)NCc1ccco1	-3	98	i
CCCNC(=O)N1[C@H]2CC[C@@H]1C(C(=O)OC)=C(c1cc3ccccc3s1)C2	2	98	i
O=C1C(=O)c2cccc3cccc1c23	2	100	i
C=CCn1cc(C=C2C(=O)NC(=O)NC2=O)c2ccccc21	-6	154	+
COc1ccc(-n2c(/C=C/c3ccc(O)c(O)c3)nc3ccccc3c2=O)cc1	8	114	i
CCN(CC)c1nc2c(C)cccn2c(=O)c1C=C1C(=O)NC(=O)NC1=O	0	38*	i
COc1ccc2c3c1O[C@H]1C(=O)CC[C@H]4[C@@H](C2)N(C)CC[C@]314	16	103	.
CC(C)(C)c1ccc(O)c(N=Cc2c(O)ccc3ccccc23)c1	29	598	+
COC1C(O)C(C)OC(OC2C(Oc3cccc4c(O)c5c(=O)oc6ccc(C)c7c(=O)oc(c34)c5c67)OC(C)C(O)C2O)C1O (stereo unspecified)	-4	164	+
O=C(N/N=C/c1c(O)n(Cc2ccc(F)cc2)c(=O)[nH]c1=O)c1ccccc1	8	96	i
CC(=O)N1CCN(CC(=O)Nc2ccc(C#N)c(Cl)c2)CC1	-5	103	i
O=c1c2ccccc2nc(/C=C/c2ccccc2F)n1-c1ccccc1O	9	95	i
Cc1ccc(N2C(=O)CC(=O)NC2=O)c(C)c1	1	95	i
COc1cc(/C=C/c2nc3ccccc3c(=O)n2-c2ccc(O)cc2)ccc1O	23	135	+
CCCCn1c(O)c(C(C)=NCCc2c[nH]c3ccccc23)c(=O)[nH]c1=O	5	99	i
SMILES	Granule exo inh	ABCB6 inh MLPCN	Myeloid diff MLP
O=C(Cn1c(=S)[nH]c2ccccc2c1=O)N1CCC2(CC1)OCCO2	-2	99	i
COc1ccc(/C=C/C(=O)c2c(O)n(CCC3=CCCCC3)c(=O)[nH]c2=O)cc1	-1	91	i
CN1C(=O)C(=Cc2ccc(Sc3ccccc3)o2)C(=O)N(C)C1=S	12	11*	i
COc1ccc(/C=N\N=C(N)N)cc1	-7	97	i
CC(C)c1ccccc1OCC(=O)N1CCCN(C)CC1	0	95	i
COC(=O)C1=C(C(=O)OC)SC2(S1)C(C(=O)OC)=C(C(=O)OC)Sc1c2ssc1=O	100*	106	?
Cc1cc(OCC(=O)N2CCC(C(N)=O)CC2)c2c3c(c(=O)oc2c1)CCCC3	-8	103	i
COc1ccc(-[n+]2c(-c3ccccc3)cc(-c3ccc(C)cc3)cc2-c2ccccc2)cc1	74*	98	.
O=S(=O)(NC1CCCCC1)OCC(Cl)(Cl)Cl	-4	91	i
CCCCCn1c(=O)c(C(=O)Nc2cnccn2)c(O)c2ccccc21	-2	94	.
CC(=O)Nc1ccc(S(=O)(=O)N2Cc3ccccc3-n3nncc3C2)cc1	-2	103	+
C[N+]1=C(/C=C/Nc2ccccc2)C(C)(C)c2ccccc21	-1	267	+
Cc1ccc(-n2cc(CNC(C)Cc3cnccn3)c(-c3cccc(C)c3)n2)cc1 (stereo unspecified)	6	93	i
COC(=O)C1=C(c2ccc(Cl)c(C(F)(F)F)c2)C[C@@H]2CC[C@H]1N2C	-11	93	i
